# Screens as filed in PubChem.
# CIT2-GFP yeast: alters CIT2-GFP fluorescence in TOR pathway yeast screen | S. cerevisiae CIT2-GFP strain, flow cytometry, 3 h; 100 means same as DMSO wells | GFP response vs DMSO, % at 10 µM | 0.065% of 320,000 active | AID 2029;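 active = GFP response relative to DMSO above a set limit, near the screen mean plus 3 SD, cut at about 150% in these data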;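 note: ratio of well median GFP fluorescence to mean of DMSO wells on the plate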
# MEP2-GFP yeast: alters MEP2-GFP fluorescence in TOR pathway yeast screen. AID 2016. 0.51% of 330,000 active. GFP response vs DMSO, % at 10 µM. S. cerevisiae MEP2-GFP strain, flow cytometry GFP, 3 h; 100% = DMSO control level;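 active = GFP response versus DMSO above a set limit, roughly screen mean plus 3 SD, cut at about 180% in these data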;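 note: median GFP fluorescence of the barcode-gated MEP2-GFP cells per well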
# RPL19A TOR yeast: modulators of TOR pathway RPL19A-GFP in S. cerevisiae; S. cerevisiae RPL19A-GFP strain, flow cytometry, 3 h; stronger effect = lower value; percent response vs DMSO, % at 10 µM; 0.3% of 330,000 active; AID 2025;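 active = percent response vs DMSO below 50%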;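 note: median channel GFP fluorescence of the barcoded RPL19A-GFP strain; ratio of sample median GFP to plate DMSO average so 100% = DMSO; lower means less RPL19A-GFP as with rapamycin TOR inhibition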
# AGP1-GFP MLPCN: modulators of TOR pathway AGP1-GFP in S. cerevisiae. S. cerevisiae AGP1-GFP multiplex flow cytometry, 3 h; GFP as percent of DMSO wells. 0.02% of 320,000 active. AID 2066. GFP response vs DMSO, % at 10 µM;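 active = GFP response relative to DMSO above a set limit, near screen average plus 3 SD, cut at about 150% in these data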;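 note: median GFP channel fluorescence of the gated AGP1 strain per well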
# LAP4 TOR yeast: modulators of TOR pathway LAP4-GFP in S. cerevisiae; S. cerevisiae LAP4-GFP multiplex, flow cytometry GFP, 3 h; median GFP as percent of DMSO wells; GFP response vs DMSO, % at 10 µM; 0.34% of 320,000 active; AID 2023;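 active = GFP response vs DMSO above a set limit, about the screen mean plus 3 SD, cut at about 150% in these data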
# VLA-4 inh: inhibition in a human VLA-4 binding assay | P13612 | VLA-4 expressing cells, ligand binding flow cytometry | inhibition, % (about 7 µM as worked out from the volumes in the protocol) | 0.2% of 330,000 active | AID 2557; in the data active = inhibition above about 50%
# VLA-4 allo CP: confirmation of allosteric modulators of human VLA-4 integrin; shares compounds with VLA-4 inh; U937 cells, HUTS-21 LIBS mAb binding, flow cytometry; LDV ligand present at threefold Kd; inhibition, % at 6.7 µM; 2% of 1,300 active; AID 2813; in the data active = inhibition above about 40%;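 note: 0% = ligand without compound and 100% = no ligand background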
# * = called active by the depositor; nt = no result given. In the library only some 1.1% were active in any assay of this set; here they are far more common.
SMILES,CIT2-GFP yeast,MEP2-GFP yeast,RPL19A TOR yeast,AGP1-GFP MLPCN,LAP4 TOR yeast,VLA-4 inh,VLA-4 allo CP
CC(C)N(Cc1ccccc1)S(=O)(=O)c1ccc(Cl)nc1,96.5,98.6,99.0,104.1,115.8,3.9,nt
CC(=O)N1CCN(C(=O)Cn2c(=O)oc3ccccc32)CC1,96.6,88.2,92.1,90.2,86.0,-3.1,nt
Cc1ccc(-c2nn3c(C)nnc3c3ccccc23)cc1S(=O)(=O)NC(C)c1ccccc1 (centres undefined),103.4,96.7,99.2,nt,95.7,92.2*,0.7
Cc1ccc(CCN2CC(C(=O)NCCN3CCCCCC3)CC2=O)cc1 (centres undefined),106.1,99.8,98.0,97.8,95.7,-4.2,nt
CN(C)/C=C1/Sc2ccccc2C1=O,98.5,95.4,102.2,101.2,103.0,-33.3,nt
O=C(COC(=O)c1c(Cl)cccc1Cl)NC1CCCCC1,97.9,102.8,104.5,102.8,111.9,30.1,nt
Cc1ccc(C(=O)NNS(=O)(=O)c2ccc(F)cc2)cc1,97.8,109.1,104.0,97.5,93.5,9.0,nt
CCOC(=O)N1CCN(C(=O)CN(C)S(=O)(=O)c2ccc3c(c2)C(C)(C)C(=O)N3C)CC1,110.5,101.8,103.8,109.0,104.9,-10.6,-0.9
c1ccc(-c2nn3cnnc3c3ccccc23)cc1,97.9,108.1,99.6,96.5,100.0,6.4,-3.5
Cc1cc(=O)oc2cc(OCC(=O)NC3CC(C)(C)NC(C)(C)C3)c(Cl)cc12,101.5,103.8,102.1,104.2,100.2,12.0,nt
CC(=O)c1ccc(OC(=O)Cc2cccc3ccccc23)cc1,92.7,101.9,95.6,90.4,79.5,13.8,nt
COc1cc2sc(-c3ccccc3OC)c(-c3ccc(OCCN4CCOCC4)cc3)c2cc1OC,nt,nt,nt,nt,nt,nt,3.5
Cc1noc(C)c1S(=O)(=O)N(CC(=O)NC1CCCC1)c1ccc(C(C)C)cc1,97.7,95.9,99.8,98.4,86.0,-0.6,nt
CCN(CC)c1ccc(S(=O)(=O)N2CCOCC2)cc1NC(=O)COC(=O)/C=C/c1ccc(C)o1,99.9,100.3,99.8,106.7,103.9,-7.7,nt
CC(C)CCNC(=O)C1CCN(S(=O)(=O)c2ccc(-n3cnnn3)cc2)CC1,92.9,97.5,97.2,93.1,94.3,7.7,nt
CC(=O)Oc1ccc(N2C(=O)CCC2=O)cc1,81.2,97.7,89.5,90.2,91.4,2.4,nt
Cc1ccnc(NS(=O)(=O)c2ccc(N)cc2)n1,88.8,99.8,98.6,94.4,102.6,7.2,-0.8
CCC(=O)NC(=S)Nc1ccccc1C(=O)NC1CCCCC1,100.9,103.4,104.2,103.6,104.7,44.2,7.0
O=C(/C=C/c1ccccc1)OCc1cncs1,85.1,87.5,94.1,85.2,87.9,0.4,nt
CCOc1c(OC)cccc1C1CC(=O)Nc2cc(OC)c(OC)cc21 (centres undefined),100.5,97.7,95.3,99.6,98.6,-13.9,0.0
O=C(NC(Cc1ccccc1)C(=O)O)/C(=C\c1ccc(F)cc1)NC(=O)c1ccco1 (centres undefined),104.4,101.9,104.7,108.3,96.1,-5.3,nt
CCCc1cc(=O)[nH]c(-n2[nH]c3c(c2=O)CCCC3)n1,103.0,98.2,97.4,99.3,95.0,-5.8,3.1
COc1ccc(N(CC(=O)N2CCCCCC2)S(=O)(=O)c2ccc(OC)c(OC)c2)cc1,105.8,97.9,102.6,102.4,90.0,-4.6,nt
COc1cccc(-c2nc(CS(=O)(=O)CC(=O)Nc3cc(OC)ccc3OC)c(C)o2)c1,100.8,103.0,95.8,100.4,87.4,9.7,nt
Cc1c(NC(=O)C2CC=CCC2C(=O)O)c(=O)n(-c2ccccc2)n1C (centres undefined),102.7,105.4,94.7,102.3,104.1,3.8,-11.4
SMILES,CIT2-GFP yeast,MEP2-GFP yeast,RPL19A TOR yeast,AGP1-GFP MLPCN,LAP4 TOR yeast,VLA-4 inh,VLA-4 allo CP
Cc1cc(C)nc(NS(=O)(=O)c2ccc(Br)cc2)n1,93.3,100.1,103.1,96.5,100.5,14.1,-4.9
O=C(COC(=O)CCN1C(=O)C2CC=CCC2C1=O)Nc1ccc(Cl)cc1F (centres undefined),96.5,100.9,99.4,103.4,103.3,-44.3,nt
COc1ccc([C@@]2(O)c3c(ccc(CC=C(C)C)c3O)NC(=O)[C@@H]2OC)cc1,95.0,108.8,96.0,100.8,103.8,0.0,-9.5
CC(C)C(NS(=O)(=O)c1ccc2c(c1)C(C)(C)C(=O)N2C)C(=O)NCc1ccccc1Cl (centres undefined),98.7,101.1,99.7,103.4,99.5,74.2*,-15.4
COc1cc2c(cc1OC)C(c1ccc(OC)c(OC)c1OC)CC(=O)N2 (centres undefined),99.6,106.9,105.9,104.5,97.9,0.3,0.7
COc1cccc(C(=O)NNC(=O)c2ccc3ccccc3c2O)c1,101.6,101.5,101.3,109.7,102.8,12.1,nt
COc1ccc(-c2c(-c3ccccc3OC)sc3ccccc23)cc1OC,84.8,90.5,93.3,80.7,121.1,28.6,nt
CNc1nc(OCCNC(=O)Nc2ccccc2)nc(N2CCOCC2)n1,98.8,106.6,100.0,103.7,102.9,58.8*,0.7
CCN(CC(=O)NC1CCCC1)S(=O)(=O)c1ccc(F)cc1,114.5,104.4,103.2,104.2,101.3,0.1,nt
Cc1ccc(-c2nn3c(C)nnc3c3ccccc23)cc1S(=O)(=O)NCCO,nt,93.0,85.5,88.2,86.9,-6.0,1.2
O=C(CC1C(=O)NCCN1C(=O)Nc1ccccc1)Nc1cc(Cl)ccc1Cl (centres undefined),96.9,90.2,96.7,105.9,93.0,10.2,nt
Cc1ccc(NS(=O)(=O)c2ccc3c(c2)CC(=O)N3)c(C)c1,101.5,99.9,97.2,100.3,96.0,2.5,nt
NC(=O)c1ccc(NC(=O)CNC(=O)c2sc3ccccc3c2Cl)cc1,84.1,99.7,96.4,97.1,95.8,21.4,nt
CCCCSc1nc2c(c(C(F)(F)F)c1C#N)CCC2,95.0,100.3,95.4,99.1,105.3,64.0*,2.7
O=C(COC(=O)c1c(F)cccc1Cl)NCC1CCCCC1,109.6,114.3,106.0,104.4,100.2,-2.9,6.5
Clc1ccc2c(N/N=C/c3ccc(Br)cc3)ccnc2c1,77.7,100.3,100.1,83.9,102.1,50.8*,12.3
CC(=O)c1cn(-c2ccc([N+](=O)[O-])cc2)c(=O)n(C)c1=O,102.6,95.8,99.4,105.7,104.4,-8.9,nt
CC(=O)c1ccc(NC(=O)COC(=O)c2ccc(F)cc2F)cc1,99.8,100.0,97.7,97.8,103.9,10.8,-2.1
COCCN(Cc1cc2cc3c(cc2nc1Cl)OCO3)C(=O)Nc1ccc(OC)cc1,97.5,99.3,101.0,98.4,97.6,53.8*,-9.5
COc1ccc(OC)c(NC(=O)CN(c2ccc(C)cc2)S(=O)(=O)c2c(C)n[nH]c2C)c1,107.7,98.0,96.3,99.6,107.3,-5.1,nt
CCOCCCN(C)C1CCN(C(=O)c2oc3ccccc3c2NC(=O)c2ccc([N+](=O)[O-])cc2)CC1,106.7,104.8,105.0,108.0,115.0,9.6,nt
